Hits are enriched below; roughly 3.4% of the tested compounds scored in any of these assays.
HSF1 inhib: HSF1 inhibition. activity change, negative = inhibition, % at 7.5 µM (by protocol). actives 0.77% (n = 300,000). NIH3T3-HGL HSE-luciferase, MG132-induced, luminescence 8 h; active compounds read low;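 active = more than half of replicate wells show activity change below -50%, luminescence cut by over half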;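 also: luciferase reports HSF-1 transcriptional activity via heat shock element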
Vif imaging: HIV Vif inhibition; HEK293T cells, Vif self-association by quenched fluorescence, imaging, 24 h; inhibition, % at 7.49 µM; actives 0.35% (n = 340,000); in the data active = inhibition above about 50%, passing the limit was not always enough
HSF1 activator: increases HSF-1 driven luciferase reporter signal; actives 1.7% (n = 300,000); NIH3T3-HGL HSF-1 luciferase reporter, MG132, 8 h; 100% = twice DMSO control signal; activation, % at 9 µM; AID 504408;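 active = mean replicate activation of at least 50% with a set share of replicates each reaching 50%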
esBAF inh: blocks esBAF chromatin remodeling in mouse ES cells. Bmi1-luciferase knock-in reporter, 24 h; 100% = twice the neutral-well signal. reporter increase, % at 12.5 µM. actives 2% (n = 350,000). AID 602393; in the data active = activation above about 40%;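 also: a rise in the Bmi1 reporter signal indicates esBAF inhibition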
Of the large screens only hits and unclear results are named; the others gave an inactive call; ! = not confirmed by another sample.

C=CCn1c(C)cc(C(=O)COC(=O)CNC(=O)c2ccccc2)c1C	HSF1 inhib -81.6 (no result: esBAF inh)
COC(=O)c1ccc(NC(=O)Nc2ccc(F)cc2F)cc1	esBAF inh 79
Oc1ccccc1-c1cc(-c2ccc(F)cc2)n[nH]1	none
CC(=O)Nc1nonc1-c1nc2ccccc2n1C	Vif imaging 80
CC(C)c1ccc(C(=O)NCc2ccc(Cl)cc2)cc1	HSF1 activator 57 (no result: esBAF inh)
CC(=O)OCc1ccc(C2=CC(=O)CC(C)(C)C2=O)cc1	none (no result: HSF1 inhib, HSF1 activator)
CCOC(=O)c1cc2c(=O)n3ccccc3nc2n(Cc2ccco2)c1=NC(=O)c1ccccc1OC	HSF1 activator 100.3
C[C@@H]1CN([C@@H](C)CO)C(=O)c2cc(NS(=O)(=O)c3cccs3)ccc2O[C@@H](C)CCCCO[C@H]1CN(C)S(=O)(=O)c1cn(C)cn1	none (no result: HSF1 inhib, Vif imaging, HSF1 activator)
Cc1ccc(S(=O)(=O)N(C)CC(=O)Nc2cc(C)ccn2)cc1	esBAF inh 66
C[C@H]1CN([C@@H](C)CO)C(=O)Cc2cc(NC(=O)C3CCCCC3)ccc2O[C@@H]1CN(C)C(=O)NC1CCCCC1	none (no result: HSF1 inhib, Vif imaging, HSF1 activator)
CN1C(=O)c2cc(NC(=O)Nc3ccccc3F)ccc2OC[C@@H]2O[C@H](CC(=O)O)CC[C@@H]21	none (no result: HSF1 inhib, Vif imaging, HSF1 activator)
Cc1ccc2c(CN3CC(C)CC(C)C3)cc(=O)oc2c1 (centres undefined)	none
Nc1nc(NC(=O)C(Cl)(Cl)Cl)nn1-c1ccccc1	HSF1 inhib -77
O=C(N=C1N=C2C=CC=CN2Cc2ccccc21)c1ccc(S(=O)(=O)N2CCOCC2)cc1	none (no result: HSF1 inhib, HSF1 activator, esBAF inh)
COc1ccc(CN2C(=O)c3ccccc3C2=O)cc1	Vif imaging 62.2
COc1cccc(NC(=O)c2nnn(Cc3ccc(Br)cc3F)c2N)c1	HSF1 activator 70
COc1ccc(C(c2c(O)ccc3ccccc23)N2CCOCC2)c(OC)c1 (centres undefined)	HSF1 activator 106 (no result: esBAF inh)
Oc1ccccc1/C=N/NC(=S)NC1CC2C=CC1C2 (centres undefined)	none
CC(C)NC(=O)N(C)C[C@@H]1Oc2c(NS(=O)(=O)c3ccccc3)cccc2C(=O)N([C@H](C)CO)C[C@H]1C	none (no result: HSF1 inhib, Vif imaging, HSF1 activator)
C[C@@H]1CN([C@H](C)CO)C(=O)Cc2cc(NC(=O)Nc3ccc(C(F)(F)F)cc3)ccc2O[C@@H]1CN(C)S(=O)(=O)c1cn(C)cn1	none (no result: HSF1 inhib, Vif imaging, HSF1 activator)
Cc1nc(C)n(CC(=O)N2CCCC(C(=O)c3ccc(C(F)(F)F)cc3)C2)n1 (centres undefined)	Vif imaging 96 (no result: esBAF inh)
CO[C@@H]1CN(C)C(=O)c2cc(NC(=O)NC(C)C)ccc2OC[C@@H](C)N(CCC(F)(F)F)C[C@H]1C	none (no result: HSF1 inhib, Vif imaging, HSF1 activator)
Cc1cccc(NCc2ccc(O)c3ncccc23)c1C	HSF1 inhib -63 (no result: esBAF inh)
N/C(=N\OC(=O)C1CCCCC1)c1ccncc1	none (no result: esBAF inh)
O=C(CCN1CCCCC1)N[C@@H]1CC[C@H](CCNS(=O)(=O)c2ccc(F)cc2)O[C@H]1CO	none (no result: HSF1 inhib, Vif imaging, HSF1 activator)
CC(C)(C)C(=O)Nc1nnc(SCC(=O)Nc2nccs2)s1	none
CNC(=S)N(CCc1c(C)[nH]c2ccc(OC)cc12)Cc1cc(OC)c(OC)c(OC)c1	none
CCOC(=O)/C(=N\Nc1ncnc2ccccc12)c1ccc(C)cc1	none
Cc1ccc(C)c(OCc2cc(C(=O)N3CCC(N4CCCC(O)C4)CC3)no2)c1 (centres undefined)	none
Cn1c(CNc2ccccc2O)nc2ccccc21	HSF1 activator 80.3, esBAF inh 48.4
COc1cc(NC(=O)c2ccccc2Cl)ccc1NC(=O)c1cccs1	none (no result: esBAF inh)
CO[C@H]1CN(C)C(=O)c2ccc(NC(=O)NC(C)C)cc2OC[C@H](C)N(Cc2cncnc2)C[C@H]1C	none (no result: HSF1 inhib, Vif imaging, HSF1 activator)
O=C(Nc1cccc(NC(=O)c2cccs2)c1)c1ccc([N+](=O)[O-])o1	HSF1 activator 78 (no result: Vif imaging)
COc1ncnc2sc(-c3ccccc3)cc12	esBAF inh 50 (no result: Vif imaging)
CCCCCn1nc(C)c(/C=N/NC(=O)c2ccoc2C)c1C	esBAF inh 62
C[C@H](CO)N1C[C@H](C)[C@H](CN(C)C(=O)Nc2ccccc2)OCCCC[C@H](C)Oc2ccc(NS(C)(=O)=O)cc2C1=O	none (no result: HSF1 inhib, Vif imaging, HSF1 activator)
C[C@H]1CCCCO[C@@H](CN(C)S(=O)(=O)c2ccc(F)cc2)[C@@H](C)CN([C@@H](C)CO)C(=O)c2cc(NS(=O)(=O)c3cn(C)cn3)ccc2O1	none (no result: HSF1 inhib, Vif imaging, HSF1 activator)
c1ccc(OCCOc2ncnc3ccccc23)cc1	esBAF inh 51
Cc1ccc2nc(NC(=O)CSCC(=O)OCC(=O)c3ccccc3)sc2c1	HSF1 inhib -67
C[C@@H]1CN([C@@H](C)CO)C(=O)c2cc(NC(=O)Cc3cn(C)c4ccccc34)ccc2O[C@H]1CN(C)S(=O)(=O)c1cn(C)cn1	none (no result: HSF1 inhib, Vif imaging, HSF1 activator)
COC(=O)C[C@H]1CC[C@@H]2[C@H](COc3ccc(NC(=O)Nc4ccccc4C)cc3C(=O)N2C)O1	none (no result: HSF1 inhib, Vif imaging, HSF1 activator)
Cc1cc2oc(=O)cc(CN3CCC(C)CC3)c2cc1Cl	esBAF inh 58 (no result: Vif imaging)
CCc1cc(C(=O)c2ccc(OC)cc2)c(N)s1	HSF1 activator 59 (no result: Vif imaging)
CC(C)(C)c1ccc(C(=O)Nc2ccc(F)cc2)s1	HSF1 activator 78 (no result: esBAF inh)
CCOc1ncccc1C(=O)Nc1cc2c(cc1Br)OCCO2	esBAF inh 55 (no result: HSF1 inhib, HSF1 activator)
Cc1cccc(N2C(=N)SCC2=O)c1C	HSF1 activator 77 (no result: esBAF inh)
C[C@@H]1CCCCO[C@@H](CN(C)S(=O)(=O)c2cn(C)cn2)[C@H](C)CN([C@@H](C)CO)C(=O)c2cc(NC(=O)Cc3ccccc3)ccc2O1	none (no result: HSF1 inhib, Vif imaging, HSF1 activator)
Cc1ccc(C(c2sc3ncnn3c2O)N2CC(C)CC(C)C2)cc1 (centres undefined)	HSF1 inhib -58.2
CC(C)(C)C(=O)CSc1nnc(Nc2ccccc2)s1	esBAF inh 74.0
COc1ccc(-c2coc3cc(OC)cc(O)c3c2=O)cc1	HSF1 activator 55.7 (no result: esBAF inh)
C[C@@H]1CN([C@H](C)CO)C(=O)c2cc(NC(=O)NC3CCCCC3)ccc2O[C@@H]1CN(C)Cc1ccccc1	none (no result: HSF1 inhib, Vif imaging, HSF1 activator)
COc1ccc(/C=C/C(=O)NC(=S)NNC(=O)c2cccs2)cc1	Vif imaging 66.9 (no result: esBAF inh)
CCOc1ccc(N2C(=O)C(Cl)=C(Nc3ccccc3O)C2=O)cc1	HSF1 activator 67, esBAF inh 41
C=C1CCCC2OC(CC3=CC4/C(C)=C/CC(C)CC(/C=C(\C)C(O)C5CC(O)C(O)C(CCC(O)/C=C/C(C)=C/CCC6=NCCC(C3)C64C)O5)OC(=O)CC3OC(C(O)C1)C(O)C3O)CC(O)C2O (centres undefined)	Vif imaging 118.2 (no result: HSF1 inhib, HSF1 activator)
O=C(NCCc1c[nH]c2ccccc12)c1ccccc1	none
COc1ccc(C(=O)Nn2c(SCC(=O)NCc3ccco3)nc3ccccc3c2=O)cc1	HSF1 inhib -75 (no result: esBAF inh)
CN(C)c1ccc(/C=N/NC(=O)c2cc(=O)[nH]c3ccccc23)cc1	none
CCOc1ccccc1Nc1nc(-c2sc(NC(=O)c3ccccc3)nc2C)cs1	none (no result: Vif imaging, esBAF inh)
C[C@@H]1CN([C@H](C)CO)C(=O)c2cc(-c3ccncc3)cnc2O[C@H]1CN(C)C(=O)c1cccc(F)c1	none (no result: HSF1 inhib, Vif imaging, HSF1 activator)
C(=N\Nc1nncc2ccccc12)/c1ccccc1	none
COc1ccc(NC(=O)N[C@@H]2CC[C@H](CCNC(=O)Nc3cc(F)ccc3F)O[C@H]2CO)cc1	none (no result: HSF1 inhib, Vif imaging, HSF1 activator)
N#C/C(=C/c1ccc(O)c(O)c1)c1nc2ccccc2[nH]1	esBAF inh 57

Screening results (PubChem BioAssay)
